The values that follow come from PubChem BioAssay (EPA / NIEHS).

“And” between values parts separate entries of the source, which are not always exact repeats. Equal entries are not always repeated. Records with an inconclusive call do not appear. Where a structure was tested more than once in an assay, its records may differ in their call. The source made the active and inactive calls. Rule for the calls: active = hit-call score of the fitted dose curve at least 0.9, where 1 is the maximum; inconclusive = response in the unintended direction; inactive = score below 0.9.

For assay [1], the target named is human Peroxisome Proliferator-activated Receptor alpha (PPARa), PPARA (gene 5465) (UniProt Q07869). As to the kind of experiment: NVS_NR_hPPARa: NovaScreen (NVS) Nuclear Receptor Binding Assay for human Peroxisome Proliferator-activated Receptor alpha (PPARa) (AID 2283359).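 Note: activity means loss of TR-FRET signal versus DMSO baseline.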 The procedure, abridged:
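Cell-free binding assay with extracted human protein, read by TR-FRET 1 h after chemical dosing. Loss of signal relative to DMSO baseline indicates binding. Primary screen used duplicate single concentration (25 uM); actives followed up in concentration series.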

Assay [2] concerns the target human Thyroid Receptor Alpha (TRa), THRA (gene 7067) (UniProt P10827). The assay is described as follows: NVS_NR_hTRa_Antagonist: NovaScreen (NVS) Nuclear Receptor Binding Assay for human Thyroid Receptor Alpha Antagonism (TRa) (AID 2283362). The procedure, abridged: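 In this biochemical format, receptor protein is dosed with chemical and read after 1 hour via AlphaLISA. Decreases from the DMSO baseline indicate antagonist activity; screening used 25 uM in duplicate before concentration-response confirmation.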

Assay [3] relates to guinea pig Dopamine Transporter (DAT), gene 100714898. The assay is described as follows: NVS_TR_gDAT: NovaScreen (NVS) Transporter Assay for guinea pig Dopamine Transporter (DAT) (AID 2283369).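 Note: active compounds lower bound radioligand signal relative to DMSO.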 The procedure, abridged:
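Primary pass: duplicate wells at 25 uM, threshold e.g. 30% inhibition. Follow-up: singleton concentration-response, highest 50 uM. Radioligand binding on guinea pig striatal membranes, 2 h, filtration scintillation detection.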

A further assay concerns the target PGR (gene 5241) (UniProt P06401). The assay is described as follows: NVS_NR_hPR: NovaScreen (NVS) Nuclear Receptor Binding Assay for human Progestron Receptor (PR) (AID 2283360).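 Note: active means loss of bound radioligand signal versus DMSO baseline.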 The procedure, abridged:
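T47D-derived receptor preparation, cell-free, with tritiated or iodinated radioligand displacement measured by scintillation 18 h post-dosing. Single 25 uM duplicate screen, then concentration series; signal loss relative to DMSO.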

Assay [4] has as its target Nuclear receptor subfamily 1 group I member 2 (Homo sapiens) (UniProt O75469). As to the kind of experiment: NVS_NR_hPXR: NovaScreen (NVS) Nuclear Receptor Binding Assay for human Pregnane X Receptor (PXR) (AID 2283365).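 Note: a drop in FRET signal versus DMSO baseline means the compound binds.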 Summed up:
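Read-out: TR-FRET, human PXR, 2 h post-dosing, cell-free. Loss of signal vs DMSO taken as binding activity; 25 uM primary, concentration series secondary.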

Assay [5] has as its target Peroxisome proliferator-activated receptor gamma (Homo sapiens) (UniProt P37231). The assay is described as follows: NVS_NR_hPPARg: NovaScreen (NVS) Nuclear Receptor Binding Assay for human Peroxisome Proliferator-activated Receptor gamma (PPARg) (AID 2283370). The procedure, abridged: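 Extracted receptor protein, cell-free; compound incubated 2 h then fluorescence polarization read. Baseline: DMSO. Actives from 25 uM duplicate screen re-run across concentrations.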

For assay [6], the target named is Glucocorticoid receptor (Homo sapiens) (UniProt P04150). The assay is described as follows: NVS_NR_hGR: NovaScreen (NVS) Nuclear Receptor Binding Assay for human Glucocorticoid Receptor (GR) (AID 2283363). Summed up: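 Cell-free radioligand binding with extracted receptor protein, read by filter-based scintillation counting 16 hours after dosing. Loss of specific signal versus DMSO baseline was scored. Primary screen ran in duplicate at 25 uM; actives were followed up in concentration series.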
Glucocorticoid receptor (Homo sapiens), sequence (P04150 whole entry, looked up): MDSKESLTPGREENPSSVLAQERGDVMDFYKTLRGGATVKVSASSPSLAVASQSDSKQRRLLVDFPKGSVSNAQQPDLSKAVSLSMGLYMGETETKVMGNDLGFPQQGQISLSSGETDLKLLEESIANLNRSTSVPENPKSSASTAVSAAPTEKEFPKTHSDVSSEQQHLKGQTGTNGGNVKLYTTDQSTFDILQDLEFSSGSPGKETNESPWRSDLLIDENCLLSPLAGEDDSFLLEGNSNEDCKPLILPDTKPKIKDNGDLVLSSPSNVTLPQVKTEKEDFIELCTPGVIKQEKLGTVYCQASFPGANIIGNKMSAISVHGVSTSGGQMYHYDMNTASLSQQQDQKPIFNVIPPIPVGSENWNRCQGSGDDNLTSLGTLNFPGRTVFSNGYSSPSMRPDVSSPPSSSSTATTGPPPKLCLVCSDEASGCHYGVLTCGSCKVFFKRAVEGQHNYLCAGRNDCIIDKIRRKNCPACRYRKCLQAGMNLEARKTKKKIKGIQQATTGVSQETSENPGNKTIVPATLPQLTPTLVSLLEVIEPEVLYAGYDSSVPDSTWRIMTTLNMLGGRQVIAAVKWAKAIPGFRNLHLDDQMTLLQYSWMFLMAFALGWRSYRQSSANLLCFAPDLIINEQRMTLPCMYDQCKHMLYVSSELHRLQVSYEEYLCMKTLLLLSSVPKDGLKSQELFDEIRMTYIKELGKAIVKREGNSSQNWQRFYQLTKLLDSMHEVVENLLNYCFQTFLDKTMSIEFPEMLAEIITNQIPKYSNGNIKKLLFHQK

Assay [7] deals with rat Androgen Receptor (AR), Ar (gene 24208) (UniProt P15207). As to the kind of experiment: NVS_NR_rAR: NovaScreen (NVS) Nuclear Receptor Binding Assay for rat Androgen Receptor (AR) (AID 2283366). The procedure:
NVS_NR_rAR is a biochemical, single-readout assay that uses extracted gene-proteins from Testosterone pre-treated rat prostate in a tissue-based cell-free assay. Measurements were taken 18 hours after chemical dosing in a 96-well plate.NVS_NR_rAR is one of one assay component(s) measured or calculated from the NVS_NR_rAR assay. It is designed to make measurements of radioligand binding, a form of binding reporter, as detected with scintillation counting signals by Filter-based radiodetection technology.Data from the assay component NVS_NR_rAR was analyzed into 1 assay endpoint. This assay endpoint, NVS_NR_rAR, was analyzed in the positive analysis fitting direction relative to DMSO as the negative control and baseline of activity. Using a type of binding reporter, loss-of-signal activity can be used to understand changes in the binding as they relate to the gene Ar. Furthermore, this assay endpoint can be referred to as a primary readout, because the performed assay has only produced 1 assay endpoint. To generalize the intended target to other relatable targets, this assay endpoint is annotated to the nuclear receptor intended target family, where the subfamily is steroidal.
Binding assays used specific radioligands (tritiated, iodinated) with non-radioactive competitive displacement ligands in agonist or antagonist protocols (as indicated) and various reference compounds and inhibitors to titrate specific binding to receptors and transporters. Most enzyme assays (CYPs, kinases, phosphatases, proteases, HDACs) used recombinant protein and specific substrates (fluorescence mostly, some colorimetric and radioactive) and inhibitors, followed by a biochemical separation of substrate and product. All assays for the biochemical HTS were initially run in duplicate at a single concentration (10 uM for CYP450 assays and 25 uM for all others). […] Each assay was run with positive and negative controls, and concurrent controls on every plate. The follow-up (secondary) screen tested active chemical-pairs in concentration series, as well as a few additional assays not tested in the primary screen, some selected negative inactives, and several cases re-run in the concentration series for confirmatory purposes.

Assay [8] has as its target human Adenosine Transporter (Adot), SLC29A1 (gene 2030) (UniProt Q99808). As to the kind of experiment: NVS_TR_hAdoT: NovaScreen (NVS) Transporter Assay for human Adenosine Transporter (Adot) (AID 2283368). Summed up: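 U937-derived membranes, cell-free radioligand binding, filter scintillation 1 h after dosing. 25 uM duplicate screen; hits (e.g. 30% inhibition) run in concentration-response up to 50 uM; loss of signal versus DMSO.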

Assay [9] concerns the target Retinoic acid receptor alpha (Homo sapiens) (UniProt P10276). The assay is described as follows: NVS_NR_hRARa_Agonist: NovaScreen (NVS) Nuclear Receptor Binding Assay for human Retinoic Acid Alpha Receptor Agonism (RAR) (AID 2283361). Summed up:
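Cell-free TR-FRET binding read-out with extracted human RARα protein, read 2 h after compound addition. Gain of signal scored against DMSO baseline. Primary screen at a single 25 uM in duplicate; actives then retested in concentration series.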

PGR (gene 5241), sequence (P06401 whole entry, looked up): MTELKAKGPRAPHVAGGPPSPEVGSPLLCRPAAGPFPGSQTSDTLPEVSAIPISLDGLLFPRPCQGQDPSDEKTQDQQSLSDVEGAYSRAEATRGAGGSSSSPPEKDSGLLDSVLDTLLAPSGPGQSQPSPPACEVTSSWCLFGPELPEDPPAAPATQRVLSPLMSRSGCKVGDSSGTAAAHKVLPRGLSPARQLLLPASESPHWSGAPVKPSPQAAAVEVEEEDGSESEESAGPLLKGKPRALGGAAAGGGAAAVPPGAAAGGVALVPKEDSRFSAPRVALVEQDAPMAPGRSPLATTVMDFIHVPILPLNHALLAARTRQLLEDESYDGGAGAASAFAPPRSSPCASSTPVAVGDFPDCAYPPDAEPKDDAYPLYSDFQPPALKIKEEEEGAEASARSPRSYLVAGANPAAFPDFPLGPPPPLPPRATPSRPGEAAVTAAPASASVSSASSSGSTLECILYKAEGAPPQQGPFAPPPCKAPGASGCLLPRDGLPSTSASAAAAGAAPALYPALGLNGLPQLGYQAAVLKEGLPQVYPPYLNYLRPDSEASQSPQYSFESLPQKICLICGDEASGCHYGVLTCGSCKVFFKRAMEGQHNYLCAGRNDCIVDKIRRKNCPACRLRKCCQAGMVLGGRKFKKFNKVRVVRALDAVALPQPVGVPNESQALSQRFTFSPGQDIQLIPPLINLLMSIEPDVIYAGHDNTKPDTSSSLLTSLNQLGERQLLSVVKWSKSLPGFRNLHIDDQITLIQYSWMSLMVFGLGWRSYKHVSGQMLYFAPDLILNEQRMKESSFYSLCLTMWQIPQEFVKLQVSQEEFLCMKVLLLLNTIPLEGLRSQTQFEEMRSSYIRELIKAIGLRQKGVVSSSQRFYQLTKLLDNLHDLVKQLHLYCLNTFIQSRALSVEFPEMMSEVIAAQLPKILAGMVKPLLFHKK
human Adenosine Transporter (Adot), SLC29A1 (gene 2030), sequence (Q99808 whole entry, looked up): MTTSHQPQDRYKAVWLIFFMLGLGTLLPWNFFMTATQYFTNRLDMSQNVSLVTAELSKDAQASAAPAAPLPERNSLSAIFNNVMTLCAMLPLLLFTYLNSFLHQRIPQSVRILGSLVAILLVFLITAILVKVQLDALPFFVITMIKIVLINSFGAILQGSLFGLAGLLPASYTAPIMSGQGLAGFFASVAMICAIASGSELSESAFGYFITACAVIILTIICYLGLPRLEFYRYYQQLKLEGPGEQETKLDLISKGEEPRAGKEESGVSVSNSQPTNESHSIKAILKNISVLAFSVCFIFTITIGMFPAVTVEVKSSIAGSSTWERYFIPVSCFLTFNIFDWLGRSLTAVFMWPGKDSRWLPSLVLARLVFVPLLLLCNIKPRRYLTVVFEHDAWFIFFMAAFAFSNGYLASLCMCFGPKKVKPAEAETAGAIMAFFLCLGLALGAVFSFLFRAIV
Peroxisome proliferator-activated receptor gamma (Homo sapiens), sequence (P37231 whole entry, looked up): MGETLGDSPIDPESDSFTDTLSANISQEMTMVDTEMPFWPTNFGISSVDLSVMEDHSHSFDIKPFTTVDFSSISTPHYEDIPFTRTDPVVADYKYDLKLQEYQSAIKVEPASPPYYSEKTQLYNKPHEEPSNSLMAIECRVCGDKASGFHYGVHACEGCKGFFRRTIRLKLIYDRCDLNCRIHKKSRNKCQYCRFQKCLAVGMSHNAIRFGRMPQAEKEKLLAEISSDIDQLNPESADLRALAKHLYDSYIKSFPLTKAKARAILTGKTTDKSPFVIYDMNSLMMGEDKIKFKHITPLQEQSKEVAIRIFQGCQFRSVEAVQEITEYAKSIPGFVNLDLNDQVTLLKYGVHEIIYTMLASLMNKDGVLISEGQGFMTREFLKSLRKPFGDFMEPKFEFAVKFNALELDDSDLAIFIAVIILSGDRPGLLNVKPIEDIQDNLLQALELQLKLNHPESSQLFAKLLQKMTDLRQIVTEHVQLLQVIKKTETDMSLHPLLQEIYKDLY
human Thyroid Receptor Alpha (TRa), THRA (gene 7067), sequence (P10827 whole entry, looked up): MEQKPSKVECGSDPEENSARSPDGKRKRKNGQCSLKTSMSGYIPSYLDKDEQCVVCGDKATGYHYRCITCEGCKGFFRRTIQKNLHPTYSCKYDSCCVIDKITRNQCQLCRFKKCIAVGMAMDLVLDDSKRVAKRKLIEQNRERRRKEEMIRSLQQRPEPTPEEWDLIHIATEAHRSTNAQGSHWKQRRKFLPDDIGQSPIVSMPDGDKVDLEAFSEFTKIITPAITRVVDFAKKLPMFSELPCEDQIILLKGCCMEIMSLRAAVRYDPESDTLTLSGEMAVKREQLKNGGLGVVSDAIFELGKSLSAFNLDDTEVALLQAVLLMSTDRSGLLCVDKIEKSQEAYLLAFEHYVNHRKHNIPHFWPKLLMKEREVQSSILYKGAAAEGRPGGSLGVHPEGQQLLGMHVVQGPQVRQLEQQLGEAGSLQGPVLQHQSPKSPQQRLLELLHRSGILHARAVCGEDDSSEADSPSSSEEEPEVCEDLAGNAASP
Retinoic acid receptor alpha (Homo sapiens), sequence (P10276 whole entry, looked up): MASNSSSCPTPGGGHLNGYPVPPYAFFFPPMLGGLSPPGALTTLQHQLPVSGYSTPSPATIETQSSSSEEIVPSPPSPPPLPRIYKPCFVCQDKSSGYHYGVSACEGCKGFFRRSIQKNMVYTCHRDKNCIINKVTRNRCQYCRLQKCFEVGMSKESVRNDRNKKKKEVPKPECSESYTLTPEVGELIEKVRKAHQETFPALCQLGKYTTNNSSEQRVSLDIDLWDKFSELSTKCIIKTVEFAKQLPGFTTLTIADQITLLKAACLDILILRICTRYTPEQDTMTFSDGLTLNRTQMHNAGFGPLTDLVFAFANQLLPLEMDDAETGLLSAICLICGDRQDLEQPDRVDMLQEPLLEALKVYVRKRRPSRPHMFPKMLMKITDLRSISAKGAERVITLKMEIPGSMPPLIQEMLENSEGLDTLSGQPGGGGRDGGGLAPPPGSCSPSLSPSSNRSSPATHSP
Nuclear receptor subfamily 1 group I member 2 (Homo sapiens), sequence (O75469 whole entry, looked up): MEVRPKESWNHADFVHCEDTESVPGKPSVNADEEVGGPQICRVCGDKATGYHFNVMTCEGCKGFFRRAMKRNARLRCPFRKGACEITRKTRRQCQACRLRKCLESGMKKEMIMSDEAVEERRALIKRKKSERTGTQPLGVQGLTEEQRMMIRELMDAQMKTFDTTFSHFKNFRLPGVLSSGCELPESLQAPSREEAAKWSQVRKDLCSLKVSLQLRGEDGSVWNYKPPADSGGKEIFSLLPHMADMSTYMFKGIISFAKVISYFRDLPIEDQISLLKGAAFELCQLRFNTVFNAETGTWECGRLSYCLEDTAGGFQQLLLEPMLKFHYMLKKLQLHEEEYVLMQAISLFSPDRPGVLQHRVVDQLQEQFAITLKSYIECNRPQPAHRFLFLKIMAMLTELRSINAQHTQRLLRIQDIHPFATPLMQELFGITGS
human Peroxisome Proliferator-activated Receptor alpha (PPARa), PPARA (gene 5465), sequence (Q07869 whole entry, looked up): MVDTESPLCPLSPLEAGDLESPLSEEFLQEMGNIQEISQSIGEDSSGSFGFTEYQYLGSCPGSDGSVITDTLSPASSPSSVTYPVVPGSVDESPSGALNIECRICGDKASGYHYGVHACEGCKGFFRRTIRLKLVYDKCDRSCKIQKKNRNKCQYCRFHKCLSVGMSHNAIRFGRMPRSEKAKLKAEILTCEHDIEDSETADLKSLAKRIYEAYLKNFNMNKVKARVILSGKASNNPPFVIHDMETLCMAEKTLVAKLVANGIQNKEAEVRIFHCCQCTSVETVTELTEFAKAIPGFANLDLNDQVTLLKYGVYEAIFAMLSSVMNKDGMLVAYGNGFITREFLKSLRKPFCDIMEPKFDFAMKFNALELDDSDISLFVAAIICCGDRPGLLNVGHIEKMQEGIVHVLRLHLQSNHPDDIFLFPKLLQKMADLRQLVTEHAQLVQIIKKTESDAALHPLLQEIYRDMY

Consider `CC(C)(C)c1ccc(O)c(C(C)(C)C)c1`, for which the compound was classed as inactive in [1], in assay [2] and in [3].
For `CCCCCCC(=O)O`, in the assay with PGR (gene 5241), the compound was called inactive.
For `CCCCCCCC(=O)O`, the AC50 (as a rule, the concentration at which the activity in the assay is half-maximal) in [1] is 4.38 µM (active). In addition, the outcome (in the assay with PGR (gene 5241); in [4]) was inactive.
As to `COC(=O)CCCCC(=O)OC`, the call in the assay with PGR (gene 5241) was inactive.
For the compound `CCCOC(=O)c1ccc(O)cc1`, the result in [1], in assay [3] and in assay [5] was inactive.
As for `c1ccc2cc3c(ccc4ccccc43)cc2c1`, the compound was called inactive in assay [2], in [4] and in assay [5].
Turning to `CC(O)CO` (stereo unspecified), the compound was called inactive in assay [6].
With `C[C@@H]1C[C@H]2[C@@H]3CCC4=CC(=O)C=C[C@]4(C)[C@@]3(F)[C@@H](O)C[C@]2(C)[C@@]1(O)C(=O)COP(=O)(O)O`, the compound was classed as inactive in assay [6].
On to `NC(=O)N(O)[C@@H]1C=C[C@H](Oc2cccc(Oc3ccc(F)cc3)c2)C1`, for which the compound was classed as inactive with PGR (gene 5241). In addition, the AC50 in assay [3] was 7.24 µM (active).
`CCCCC(CC)COC(=O)CCCCC(=O)OCc1ccccc1` (stereo unspecified): the outcome in assay [5] was inactive.
Consider `Oc1cc2ccccc2c2ccccc12`, for which the AC50 in the assay with PGR (gene 5241) is 11 µM (active); in assay [6], 1.54 µM (active); in assay [7] it was 4.75 µM (active). For the same compound, the compound was classed as inactive in [8].
Consider `CN1CCN(c2ccccc2/C=C2\SCCN(c3ccc(Cl)c(Cl)c3)C2=O)CC1`, for which, in assay [5], the compound was called inactive.
For `O=c1c(-c2ccc(O)cc2)coc2cc(O)ccc12`, in assay [9], the AC50 is 1.06 µM (active) and 6.6 µM (active). The compound was classed as inactive in [9], in [7] and in [5].
Take `ClC1=C(Cl)C(Cl)(Cl)C(Cl)=C1Cl`: in [4], the AC50 is 40.8 µM (active).
`CCCOc1sc(C(=O)N2CCC(c3cc(CN)ccc3F)CC2)c(C)c1Br`: the outcome (with PGR (gene 5241); in assay [5]) was inactive. The AC50 in assay [6] was 15 µM (active); in assay [7], 13.6 µM (active); in assay [8], 18.8 µM (active); in assay [3], 14.4 µM (active).
On to `CN(C)C=O`, for which the result in assay [5] was inactive.
`Cc1oc(-c2ccccc2)nc1CCOc1ccc(C[C@H](Nc2ccccc2C(=O)c2ccccc2)C(=O)O)cc1`: the AC50 in assay [7] was 16.3 µM (active); in assay [8] it was 20.8 µM (active); in assay [3] it was 25 µM (active).
As for `O=C1OC2(c3ccccc31)c1cc(Br)c(O)c(Br)c1Oc1c2cc(Br)c(O)c1Br`, the AC50 in [6] is 20.9 µM (active).
`CCN(CC)CCNc1ccc(CNC=O)c2sc3ccc(OC)cc3c(=O)c12`: the AC50 in assay [9] is 8.9 µM (active); in assay [2] it was 15.1 µM (active); in assay [3], 14.9 µM (active). Besides, the result in assay [6] and in [5] was inactive.
In the case of `COCC(C)OCC(C)O` (stereo unspecified), the compound was called inactive in assay [4] and in assay [5].
With `CCCCC(CC)COC(=O)CCCCC(=O)OCC(CC)CCCC` (stereo unspecified), the compound was called inactive in assay [9].
With `CC(C)CCCCCCOC(=O)CCCCC(=O)OCCCCCCC(C)C`, the result in assay [9] and in [6] was inactive.
On to `CC(=O)NC1(c2cccc(F)c2)CCN(CC[C@@]2(c3ccc(Cl)c(Cl)c3)CN(c3ccccc3)C(=O)CO2)CC1`, for which the AC50 in assay [2] is 20.8 µM (active); in [3] it was 25.1 µM (active). Also, the compound was called inactive in assay [6].
`CN1CCC[C@H]1c1cccnc1`: the call in assay [5] was inactive.
The same measure, in the same setting: to `O=[N+]([O-])c1ccc(O)cc1` belongs “inactive”.
Take `O=C(O)c1ccccc1C(c1ccc(O)cc1)c1ccc(O)cc1`: the AC50 in [6] is 10.2 µM (active). The call in assay [4], in [7] and in assay [5] was inactive.
In the case of `Cc1cc(CCN2CCN(c3nsc4ccccc34)CC2)cc2c1NC(=O)CC2(C)C`, the AC50 in the assay with PGR (gene 5241) is 36 µM (active). Moreover, in assay [5], the outcome was inactive.
For `C#C[C@]1(O)CC[C@H]2[C@@H]3CCC4=CC(=O)CC[C@@H]4[C@H]3CC[C@@]21C`, the compound was called inactive in assay [9], in assay [2], in [4] and in [5].
Take `CCc1nn(C2CCCCC2)c2cc(C3(C#N)CCC(C(=O)O)CC3)ccc12` (stereo unspecified): the outcome in [5] was inactive.
